# The list is not random: actives were taken first. Their share in the collection is about 22%.
# Shiga inhibitor: blocks Shiga toxin action in Vero cells | Vero cells, Shiga toxin protein synthesis inhibition reporter | inhibition, % at 38.7 µM | hit rate 9.2% among 290,000; in the data active = inhibition mostly above about 28%, no sharp cut-off; inactive = mostly below about 43%; note: 0% is about no effect
# LmPK inh: inhibitors of Leishmania mexicana pyruvate kinase | Q27686 | purified LmPK, Kinase-Glo ATP luminescence, 1 h | Potency, µM (titrated, usually from 57.5 µM), inactives show at the top dose activity change, negative = inhibition, actives largely listed as inhibitors | hit rate 0.37% among 290,000; note: potency is the fitted concentration of half-maximal effect; % is set by controls: 0 for no effect and ±100 for the full control effect
# Target sequence (Q27686 whole entry, looked up): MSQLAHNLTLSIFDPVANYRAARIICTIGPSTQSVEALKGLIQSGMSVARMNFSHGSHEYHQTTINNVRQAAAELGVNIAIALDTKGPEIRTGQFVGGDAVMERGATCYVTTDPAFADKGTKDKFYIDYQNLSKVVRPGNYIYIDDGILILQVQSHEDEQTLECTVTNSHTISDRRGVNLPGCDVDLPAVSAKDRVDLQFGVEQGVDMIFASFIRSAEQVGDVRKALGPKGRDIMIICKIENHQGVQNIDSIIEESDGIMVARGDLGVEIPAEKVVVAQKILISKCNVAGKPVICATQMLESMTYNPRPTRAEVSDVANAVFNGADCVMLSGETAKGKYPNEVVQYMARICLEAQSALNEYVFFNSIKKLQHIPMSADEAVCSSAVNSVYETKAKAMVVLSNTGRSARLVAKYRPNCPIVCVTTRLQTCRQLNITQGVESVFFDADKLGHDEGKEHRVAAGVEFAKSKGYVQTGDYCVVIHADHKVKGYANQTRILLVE
#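 Kinase-Glo luminescence read after 1 h RT reaction of 0.1 nM LmPK with 0.5 mM PEP and 0.1 mM ADP. Activity scaled between uninhibited and enzyme-free controls.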
# Pf growth 96h: P. falciparum growth inhibition at 96 hour, primary screen for plastid delayed-death inhibitors. P. falciparum luciferase reporter growth, 96 h. Potency, µM (titrated, usually from 28.7 µM), for inactives: top-dose activity change, negative = inhibition, hits mostly inhibitors. hit rate 6.9% among 320,000; note: potency is the fitted concentration of half-maximal effect; % is set by controls: 0 for no effect and ±100 for the full control effect
#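 Delayed-death screen, second-generation endpoint: infected erythrocytes, 2% hematocrit, 0.05% parasitemia final; 96 hours at 37 C, 5% CO2; luciferase detection reagent; luminescence decrease equals reduced growth.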
# Pf growth 48h: inhibits P. falciparum growth in the first generation, 48 h. AID 504832. P. falciparum luciferase growth in erythrocytes, 48 h. hit rate 5.9% among 310,000. Potency, µM (doses to about 28.7 µM), without a hit: at the highest dose activity change, negative = inhibition, usual class: inhibitors; note: potency is the fitted concentration of half-maximal effect; % is set by controls: 0 for no effect and ±100 for the full control effect
#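 Luciferase-expressing P. falciparum in infected erythrocytes (2% hematocrit, 0.1% parasitemia final) in RPMI 1640/0.5% Albumax were exposed to compound for 48 hours at 37 C, 5% CO2; growth read as luminescence.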
# CHX counter: affects cycloheximide protein synthesis inhibition readout, counter-screen; hit rate 12% among 300,000; cell reporter, cycloheximide protein synthesis inhibition counterscreen; AID 2314; max response, %; in the data active = max response mostly above about 13%, no sharp cut-off; inactive = mostly below about 14%; note: read at 38.3 µM for the half of the compounds with a filed dose; 0% is about no effect
# * marks the source's active call; other numbers are inactive results; ? = inconclusive; nt = not tested or not shown; [ ] = dose if it differs, or a comment. Unless noted, calls come from the whole dose curve; as a rule, active = well fitted inhibition curve with a large enough effect; inconclusive = small, poorly fitted or top-dose-only effect, or another doubt; inactive = no such curve, though single readings can be large or run the other way.
SMILES,Shiga inhibitor,LmPK inh,Pf growth 96h,Pf growth 48h,CHX counter
CN(C)C(Cc1ccccc1)C(=O)c1c[nH]c2ccccc12 (stereo not drawn),63.1,-1.1%,?,nt,27.8*
Cc1nc2ccsc2c(=O)n1-c1ccc(Cl)cc1,-2.4,1.6%,-26.3%,-10.0%,-2.5
Nc1ccc(NC(=O)c2cccs2)c(Cl)c1,54.7*,-2.0%,?,194.1%,32.3*
COc1ccc(C2=NOC(C(=O)Nc3ccc4c(c3)OCO4)C2)cc1 (stereo not drawn),6.1,-6.0%,?,-15.4%,1.6
COC(=O)c1c(NC(=O)C(=O)N2CCOCC2)sc2c1CCCC2,1.3,12.6%,?,-11.3%,-1.1
Cc1c(-n2cc(C(=O)c3cc(Br)ccc3O)cc(C#N)c2=O)c(=O)n(-c2ccccc2)n1C,-2.8,8.0%,?,nt,-1.4
COc1ccc(CN(C(=O)Cc2c[nH]c3ccccc23)C(C(=O)NC2CCCCC2)c2ccc(C)o2)cc1 (stereo not drawn),-11.6,0.7%,5.22µM*,5.22µM*,15.6
CCOC(=O)N1CCC(NC(=O)CCC(=O)N2CCOc3ccc(Cl)cc32)CC1,17.9,-2.3%,6.2%,34.2%,1.8
CCn1c(COc2ccccc2OC)nc2ccccc21,11.8,-7.1%,84.2%,12.2%,12.6*
COCCCNC(=O)C(=O)N/N=C/c1ccc(OCC(=O)Nc2cccc(Cl)c2C)c(OC)c1,-19.4,-0.1%,13.3%,10.2%,10.3
O=C(O)COc1ccccc1/C=N/NC(=O)CNC(=O)c1ccco1,-4.3,0.2%,-19.7%,26.1%,-1.2
Cc1cc(C)cc(Nc2ncc3c(n2)CC(c2ccco2)CC3=O)c1 (stereo not drawn),-2.0,-1.0%,11.5%,-18.9%,7.1
CN(C)CCN(C(=O)CN1C(=O)c2ccccc2C1=O)c1nc2cc3c(cc2s1)OCO3,49.4,5.3%,10.6%,?,26.5*
CC(C)C[C@H](NC(=O)OC(C)(C)C)C(=O)N/N=C/C1=Cc2ccccc2OC1C (stereo partly drawn),-10.8,-1.8%,?,nt,-2.6
Cc1ccc(C)c(OCCn2cc(/C=C(\C#N)C(=O)NCc3ccco3)c3ccccc32)c1,-8.0,-3.2%,-0.3%,9.28µM*,-1.6
O=[N+]([O-])c1ccc2nc(-c3ccccc3)n(OCc3ccc(Cl)cc3)c2c1,17.8,11.7%,13.1µM*,30.3%,18.0*
Cc1cc(C(=O)CN2C(=O)c3cccc(N)c3C2=O)c(C)n1Cc1cccs1,83.5*,2.7%,11.1%,nt,34.0*
c1ccc2nc3c(nc2c1)c1ccccc1n3CCN1CCOCC1,42.0*,1.9%,nt,?,13.6
O=C(NCCSCc1c(F)cccc1Cl)Nc1ccccc1,75.0*,1.8%,?,?,31.7*
O=C(Cn1nnc2ccccc2c1=O)NC1CCCc2ccccc21 (stereo not drawn),-5.7,4.7%,10.4µM*,8.2%,-1.1
Cc1cccc(NC(=O)CCc2nnc3ccc(NCc4ccco4)nn23)n1,-4.9,-10.6%,?,-7.4%,-4.4
CN(C)c1cc[n+](CC(=O)Nc2cc(C(F)(F)F)ccc2Cl)cc1,-6.0,0.3%,0.828µM*,1.65µM*,-0.3
O=C(O)c1ccc(/C=N/n2cc(-c3ccccc3)[nH]c2=S)cc1,-1.4,14.1µM*,22.1%,-7.7%,0.6
COc1ccc(CNc2nc3nc(C)cc(C)n3n2)cc1,34.5*,3.5%,40.2%,43.7%,10.2
O=[N+]([O-])c1ccccc1S(=O)(=O)Nc1cccnc1,16.8,0.6%,0.0%,182.0%,-0.7
SMILES,Shiga inhibitor,LmPK inh,Pf growth 96h,Pf growth 48h,CHX counter
O=S(=O)(Nc1c(S(=O)(=O)c2ccccc2)c2nc3ccccc3nc2n1C1CCCCC1)c1ccccc1,-9.5,2.3%,9.28µM*,3.7µM*,1.0
CCn1nc(C)c(NC(=O)c2cnn3c(C(F)F)cc(-c4ccccc4)nc23)c1C,-1.3,12.0%,?,?,-2.3
COc1ccc(Br)cc1CN(C)CC(O)COc1ccc(Br)cc1 (stereo not drawn),-9.7,12.1%,?,?,1.1
COc1ccc(OC)c(C(c2nnnn2C2CCCC2)N2CCN(c3ccccc3)CC2)c1 (stereo not drawn),-3.0,1.6%,?,?,16.9
O=C(COc1cccc2ccccc12)NNC(=O)Nc1ccccc1,-16.1,2.6%,?,45.7%,-0.8
Cn1cc(C2=C(c3cn(CCCSC(=N)N)c4ccccc34)C(=O)NC2=O)c2ccccc21,-19.2,nt,nt,nt,-7.8
CCc1ccc(-c2cc3c(=O)n(CC(=O)NCCCN4CCN(C)CC4)ncn3n2)cc1,35.8*,-1.0%,140.5%,?,23.5*
Clc1ccc2[nH]c3c(NCCCN4CCOCC4)ncnc3c2c1,21.2,0.7%,212.4%,0.415µM*,23.1
CCOc1ccc(C(=O)NCC(C)C)cc1,57.5*,-8.9%,280.7%,56.6%,21.8*
Cn1c(-c2c(N)n(CCc3ccccc3)c3nc4ccccc4nc23)nc2ccccc21,12.0,7.8%,5.22µM*,nt,-1.4
COc1ccc(-c2csc(NC(=O)CSCC(=O)Nc3cc(C)on3)n2)cc1,nt,nt,0.0%,43.9%,nt
C/C(Cl)=C/Cc1c(C)[nH]c2c(ccc3ccccc32)c1=O,-3.2,3.1%,-32.4%,0.185µM*,2.1
CCC(CC)C1=NN2C(=N)/C(=C\c3cc(C)n(-c4cccc(C)c4)c3C)C(=O)N=C2S1,-9.9,1.6%,24.5%,-8.7%,3.7
COc1ccc(C(=O)OCCc2ccc(O)cc2)cc1,50.3*,0.8%,360.3%,280.8%,37.9*
COCCCNC(=O)c1ccc(Cn2c(=O)c3ccccc3n(Cc3cc(C)ccc3C)c2=O)cc1,2.6,4.5%,nt,13.1µM*,-1.0
CS(=O)c1ccccc1-c1nc(-c2cccc(Cl)c2)no1 (stereo not drawn),35.5,2.1%,74.1%,367.7%,53.0*
O=C(NCCc1ccc(F)cc1)C1CCCCC1,41.5,-3.5%,100.5%,41.4%,23.6*
CCN(CC)CCNC(=O)c1ccc(Sc2ccc(C)cc2)c(NC(C)=O)c1,-16.6,-1.3%,?,-15.4%,7.0
C/C(=N/Nc1ccnc2cc(Cl)ccc12)c1ccc(O)cc1,nt,nt,0.294µM*,0.329µM*,nt
Cc1ccc(C)c(S(=O)(=O)N2CCN(C(=O)[C@@H](NC(=O)c3ccc(F)cc3)C(C)C)CC2)c1,nt,nt,?,9.28µM*,nt
CCN1CCc2nc3sc(C(=O)N4CCc5ccccc5C4)c(N)c3cc2C1,11.1,-0.6%,38.9%,?,-2.3
CCOC(=O)N1CCC(Nc2nc3ccccc3n3nnnc23)CC1,53.9,-3.6%,0.0%,?,18.9*
